Measured values published in PubChem BioAssay (NCI).
This is part of a sample that, as a whole, favours compounds with a hit. Of some 83,000 tested, about 20% had one in any assay.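 Cells were grown in 96-well plates and exposed to the test compound at a single concentration for 48 hours; results are reported as percent growth, with values below 10 considered active.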 Unmarked numbers belong to inactive results. Activity calls are given as the source filed them.

Tested on: HOP-62 NSCLC
Assay: NCI-60 one-dose screen, 48 h (100 = growth as untreated, 0 = no growth, -100 = all killed)
Details: 10 µM unless noted
Description: Growth inhibition of the HOP-62 human Non-Small Cell Lung tumor cell line is measured as a screen for anti-cancer activity. Cells are grown in 96 well plates and exposed to the test compound for 48 hours. Compounds are tested at a single concentration, which is 10^-5 M for most compounds. The reported endpoint is percent growth (GI% or GIPRCNT), where numbers from 0 - 100% represent growth inhibition, and numbers from -100% - 0 represent cell death. For example, a value of 40 represents 60% growth inhibition. A value of 0 means no net growth occurred over the course of the experiment. A value of -40 indicates 40% of cells at the beginning of the experiment died by the end of the experiment. A value of -100 means all cells are dead at the end of the experiment.
NCI-60 Human Tumor Cell Lines Screen was performed using the standard one-dose NCI protocol, which is described in more detail at https://dtp.cancer.gov/discovery_development/nci-60/default.htm.
Compounds with GIPRCNT values below 10 were considered active. Activity score was based on GIPRCNT using the following formula: […]
Score is 0 for GIPRCNT values of 100 or above, 50 for GIPRCNT values of 0, and 100 for GIPRCNT values of -100.

SMILES	growth
CCCCOc1c(N)cccc1C(=O)OCCN(CC)CC	104%
Fc1cccc(F)c1C#Cc1ccc2cccnc2c1	89.5%
CC(=O)N1N=C(CCC(=O)c2nc3ccc([N+](=O)[O-])cc3[nH]2)OC1c1ccc(O)cc1 (stereo not given)	91.2%
O=C(Nc1ccc(-n2cc(-c3ccncc3)c(-c3ccc(O)c(Cl)c3)n2)cc1)Nc1cc(C(F)(F)F)cc(C(F)(F)F)c1	71.5%
CN(C)c1ccc2cc(-c3nc4ccccc4s3)c(N)nc2c1	40.3%
FC(F)(F)c1cccc([Si](F)(c2cccc(C(F)(F)F)c2)c2cccc(C(F)(F)F)c2)c1	90.2%
O=C1CCC(=O)N1C1CCCCC1	93.3%
COc1cc(-c2nc3ccccc3s2)ccc1OCc1nc2n(n1)S(=O)(=O)c1ccccc1N2C	46.1%
O=C(Nc1ccc(-n2ccc3c(NC(=O)c4ccccc4)nccc32)cc1)c1ccc(Cl)c(C(F)(F)F)c1	53.9%
C=C1C(=O)O[C@H]2[C@H]1CC/C(COC(=O)c1ccc(Cl)nc1)=C\CC[C@@]1(C)O[C@@H]21	57.1%
Nc1ncnc2c1c(-c1ccc(Oc3ccccc3)cc1)nn2C[C@H]1SSC[C@H]1O	20.1%
CCn1c(SCC(=O)c2ccc(Br)cc2)nnc1-c1cc2c([nH]c3ccccc32)c(-c2cccc(O)c2)n1	67.6%
COc1ccc(C[C@H](N)C(=O)N[C@@H]2[C@@H](CO)OC(n3cnc4c(N(C)C)ncnc43)[C@@H]2O)cc1 (stereo not given in full)	-57.8% (active)
CC(C)CCC[C@@H](C)[C@H]1CC[C@H]2[C@@H]3CC=C4N(c5ccccc5)C(=O)CC[C@]4(C)[C@H]3CC[C@]12C	98.8%
CN(C)c1ccc(/C=N/n2c(-c3cc(F)c(Cl)cc3Cl)nn(CN3CCOCC3)c2=S)cc1	87.1%
CCc1c(C)c2cc(-n3c(-c4ccc(OC)cc4)csc3=N)c(O)c(C)c2oc1=O	30.4%
COc1cc(-c2nc(N)n(CC(=O)Nc3ccc(/C(C)=N\O)cc3)n2)cc(OC)c1OC	94.5%
CCN(CC)CCNc1ccc([N+](=O)[O-])c2sc3cc(Cl)ccc3c(=O)c12	57.7%
Cc1cccc(NC(=O)CCc2ccc(N3C(N)=NC(N)=NC3(C)C)cc2)c1	24%
CC(C)(C)OC(=O)NCc1cccc(N=C=S)c1	57.8%

SMILES	growth
COc1cc(NS(=O)(=O)c2ccc(N)cc2)ncn1	108%
CC[C@@]1(O)C(=O)OCc2c1cc1n(c2=O)Cc2c-1nc1ccccc1c2/C=N/OC(C)(C)C	-24.1% (active)
O=C(O)c1ccc(-n2cc(/C=N/Nc3ccccc3F)c(-c3ccc(O)cc3)n2)cc1	91.7%
CN[C@@H](CCCNC(N)=NC/C=C(/C)CCC=C(C)C)C(=O)N(C)[C@@H](CCCNC(N)=NCC=C(C)C)C(=O)N[C@H](C)[C@H](OS(=O)(=O)O)c1ccc(OS(=O)(=O)O)c(COS(=O)(=O)O)c1	102%
OCCOCC(F)(F)F	111%
CCc1cccc(C)c1NC(=O)c1sc2nc3c(cc2c1N)CCCCC3	36.9%
Nc1ccc(S(=O)(=O)Nc2cc(I)cc(I)c2)cc1	91.1%
CC1=C[S+](c2ccccc2)c2cccc3cc4ccccc4c1c23 (stereo not given)	-42.6% (active)
O=c1c2ccccc2sc2c(NCCCNCCO)nc3ccccc3c12	36.5%
O=C(Nc1ccc(-n2cc(-c3ccncc3)c(-c3ccc(O)c(Cl)c3)n2)cc1)c1cc(Cl)cc(Cl)c1	45.5%
COc1cc2c(/C=C3/C(=O)Nc4ccc(O)cc43)c(Cl)n(Cc3cc(OC)c(OC)c(OC)c3)c2cc1C	40.1%
Cc1ncc(CO)c(C(=O)O)c1O	104%
O=C(/C=C/c1ccco1)c1cccc(Nc2nc(Nc3ccccc3)nc(Nc3ccccc3)n2)c1	86.5%
CC(=O)c1cc2c(c(O)c1C)C(=O)C(=O)c1c(O)cccc1-2	-78.5% (active)
Nc1nccc2c1ccn2-c1cccc(NC(=O)c2ccc(N3CCOCC3)c(C(F)(F)F)c2)c1	24.1%
COc1ccc(NC(=O)COCCOCCNC[C@@H]2C(=O)O[C@H]3[C@H]2CC/C(COC(=O)OC/C2=C/CC[C@@]4(C)O[C@H]4[C@H]4OC(=O)[C@@H](CN(C)C)[C@@H]4CC2)=C\CC[C@@]2(C)O[C@@H]32)c(O)c1C(N)=O	93.9%
N#Cc1c(N)nc(Cl)c(C#N)c1C(=O)c1ccccc1	69.4%
O=C(Nc1cccc([N+](=O)[O-])c1)c1ccc2ccccc2c1O	53%
O=C(/C=C/c1ccccc1)Oc1ccc(/C=C/c2cc(OC(=O)/C=C/c3ccccc3)cc(OC(=O)/C=C/c3ccccc3)c2)cc1	82.9%
C=C1C(=O)O[C@H]2[C@H]1CC/C(CNC(=O)/C1=C/CC[C@@]3(C)O[C@H]3[C@H]3OC(=O)C(=C)[C@@H]3CC1)=C\CC[C@@]1(C)O[C@@H]21	93.8%
